Screens: PubChem, several laboratories
NALP3 yeast inh: NALP3 inflammasome inhibitors in reconstituted yeast, primary screen, luminescence, uHTS | Yeast reconstituted NLRP3/ASC/caspase-1, beta-gal luminescence, 24 h | inhibition, % at 10 µM | 0.39% of 330,000 active | AID 2825, 2010;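 active means inhibition of 50% or more; inactive means inhibition below 50%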;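 further: plate controls were induced DMSO wells for no effect and uninduced yeast grown without galactose for full effect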
tim23-1 inh: growth inhibitors of tim23-1 mutant yeast, primary screen, luminescence, uHTS | S. cerevisiae tim23-1 growth, BacTiter-Glo luminescence, 24 h | inhibition, % at 20 µM | 1.3% of 330,000 active;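 active means growth inhibition of the mutant yeast at or above 50%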;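 further: temperature-sensitive mutant grown at 25 °C; plate controls were DMSO-treated mutant yeast for no effect and medium wells lacking yeast for full effect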
TIM10 inh: growth inhibitors of isogenic TIM10 control yeast, primary screen, counter-screen for tim10-1 yeast inhibitor project, luminescence, uHTS. S. cerevisiae TIM10 strain growth, BacTiter-Glo luminescence, 24 h. inhibition, % at 10 µM. 1.4% of 330,000 active;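 active means inhibition of 40% or more at the single tested concentration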;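 further: wild-type TIM10 isogenic control strain grown at permissive 25 °C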
tim10-1 inh: growth inhibitors of tim10-1 mutant yeast, primary screen, luminescence, uHTS; S. cerevisiae tim10-1 ts strain growth, BacTiter-Glo, 24 h; inhibition, % at 20 µM; 2.2% of 330,000 active;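 active means inhibition of at least 40%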;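 further: mutant grown at 25 °C; 0% = DMSO wells with yeast and 100% = wells holding no yeast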
V-ATPase pH: regulators of yeast V-ATPase proton pumping, primary screen, pHLuorin cytosolic pH fluorescence; 0.37% of 350,000 active; S. cerevisiae; AID 504577, 2011; response, % at 10 µM; in the data active means response mostly above about 7.3%, no sharp cut-off; inactive means mostly below about 5.4%; further: actives read high
NALP1 yeast inh: NALP1 inflammasome inhibitors in reconstituted yeast, colorimetric, S. cerevisiae, triplicate retest | S. cerevisiae NALP1/ASC/caspase-1 growth, X-gal OD620, 72 h | inhibition, % at 10 µM | 0.61% of 280,000 active; in the data active means inhibition mostly above about 24%, no sharp cut-off; inactive means mostly below about 32%
Active calls of the source: *; . = no result given. In the library only some 4.2% were active in any assay of this set; here they are far more common.

SMILES | NALP3 yeast inh | tim23-1 inh | TIM10 inh | tim10-1 inh | V-ATPase pH | NALP1 yeast inh
COc1ccc(NC(=S)NCCc2c[nH]c3ccc(OC)cc23)c(OC)c1 | 11 | -5 | -18 | -2 | 0 | 29*
C=CCC1(CC=C)CCCN1C(=O)c1cc(COc2cccc(OC)c2)on1 | 12 | 16 | -3 | 13 | 3 | 9
CS(=O)(=O)N(CC(=O)Nc1ccccc1C(=O)N1CCOCC1)c1ccc(F)c(Cl)c1 | 15 | -14 | -3 | -7 | 16* | -14
Cc1cccc2sc(NNC(=O)c3ccc(S(=O)(=O)N4CCCC(C)C4)cc3)nc12 (stereo unspecified) | . | . | . | . | 10* | 19
COc1cccc(NCc2cc(=O)oc3cc(-c4ccccc4)c(O)cc23)c1 | -1 | 12 | 18 | 19 | 21* | 16
CCCOC(=O)COC(=O)c1ccccc1NC(=O)c1ccccc1 | 28 | 26 | 12 | 38 | 20* | 26
C#CCN(C[C@@H]1[C@@H](OC(=O)NCc2ccc(OC)c(OC)c2)[C@@H](OC(=O)NCc2ccc(OC)c(OC)c2)CN(C(=O)OC(C)C)N1C(=O)OC(C)C)S(=O)(=O)c1ccc(C)cc1 | . | . | . | . | -1 | .
O=C(CN1CCN(Cc2cccc3ccccc23)CC1)NCCc1ccccc1 | 7 | 17 | 13 | 24 | 0 | 27*
c1coc(CSSCc2ccco2)c1 | 15 | -2 | -2 | -14 | 9.5* | .
CC1=C(C(=O)OCC2CCCO2)C(c2cccc(O)c2)NC(=O)N1 (stereo unspecified) | 16 | -4 | -1 | -6 | 7 | -4
Cc1ccccc1NC(=O)c1cc2ccccc2o1 | 28 | 15 | -3 | 4 | 14* | 16
COc1ccc(Cl)c2sc(NC(=O)C3=COCCO3)nc12 | 42 | 32 | 36 | 32 | 4 | .
CCc1ccc(NC(=O)C(C)OC(=O)C2CCC(=O)N2)cc1 (stereo unspecified) | -2 | 3 | 11 | -19 | 1 | 29
O=C(COc1ccc(-c2nnco2)cc1)N1CCOCC1 | 10 | -10 | -3 | -15 | 15* | .
COc1ccc(C(=O)CN2C(=O)c3ccccc3C2=O)c(OC)c1C | 32 | 32 | 4 | 34 | 19* | -4
CSC(=NCCCN1CCOCC1)NS(=O)(=O)c1cccs1 | -12 | -1 | -18 | -20 | 0 | 32*
CCOC(=O)c1c(C=O)c(C)n(Cc2ccccc2)c1C | 8 | 23 | 26 | 28 | 0 | 17
N/C(=N\OC(=O)c1ccc(Cl)cc1Cl)c1ccncc1 | 23 | 19 | 0 | 1 | 8 | -2
O=C1CSC(c2ccccn2)N1c1ccc(F)cc1F (stereo unspecified) | 2 | -1 | -1 | 1 | 0 | -4
CC(=O)Nc1ccc(C2=NNC(=Nc3cccc(S(=O)(=O)N(C)C)c3)SC2)cc1 | 5 | 4 | 5 | 8 | 7.9* | 2
CN(C)c1ccc(N=C/C=C2/N(C)c3ccccc3C2(C)C)cc1 | . | . | . | . | 9 | 54*
COCCCNC(=O)CN(c1ccc(Cl)c(Cl)c1)S(C)(=O)=O | 3 | 11 | 17 | 20 | 7 | -5
Cc1nnc(SCC(=O)Nc2ccc(N3CCOCC3)cc2)n1Cc1ccccc1 | 23 | 9 | 7 | 3 | 23* | .
COc1cc(S(=O)(=O)N2CCN(c3ccccc3)CC2)ccc1Cl | 2 | 13 | 3 | -3 | 0 | -9
CN1C(=O)C(C)(C)c2cc(S(=O)(=O)N3CCCCCC3)ccc21 | 7 | 4 | -2 | 2 | 0 | 5
SMILES | NALP3 yeast inh | tim23-1 inh | TIM10 inh | tim10-1 inh | V-ATPase pH | NALP1 yeast inh
O=c1c2c(n3cnnc3n1-c1ccccc1)-c1ccccc1CC21CCCC1 | 12 | 43 | 38 | 39 | -4 | 14
O=C(Nc1ccc(-c2cc3ccccc3oc2=O)c(Cl)c1)c1cccnc1 | 25 | -1 | 3 | -3 | 5 | 33*
COc1ccc(OC)c(S(=O)(=O)Nc2ccc(Oc3ccccc3)cc2)c1 | 10 | 19 | 24 | 33 | 13* | 14
Cc1cc(C)nc(NS(=O)(=O)c2ccc(NC(=O)CCC3COc4ccccc4O3)cc2)n1 (stereo unspecified) | 4 | 18 | 8 | 8 | 1 | 2
COc1cc(-c2nnc(SCc3cc(=O)oc4cc(O)c(O)cc34)o2)cc(OC)c1OC | 5 | -14 | -60 | 1 | 6 | 45*
Cc1cc(C)c(NC(=O)COc2ccc(-n3cnnn3)cc2)c(C)c1 | 8 | 1 | 1 | 4 | 4 | -8
COc1ccc(C2C(=O)N(C3CCCCCC3)CC(=O)N2Cc2ccccc2)cc1OC (stereo unspecified) | 10 | 24 | 19 | 19 | -3 | 4
COC(=O)c1sc(NC(=O)C(C)c2ccccc2)nc1C (stereo unspecified) | -7 | 39 | 17 | 39 | -3 | 25
O=C(/C=C\c1ccccc1)NCC(=O)N/N=C/c1ccc(O)cc1O | 14 | 0 | 6 | 3 | 12* | -4
CCOC(=O)C1CCN(C(=S)Nc2cc(C)ccc2C)CC1 | 3 | 12 | -10 | 16 | 22* | 40
CN(C)CCCN(C(=O)CCOc1ccccc1)c1nc2c(F)cccc2s1 | . | . | . | . | -1 | 52*
CCOC(=O)C1(Cc2cccc(OC)c2)CCN(Cc2cccn2-c2nccs2)CC1 | 17 | 20 | -5 | 22 | -4 | 39*
O=C(Oc1cccc2cccnc12)c1ccco1 | -10 | 8 | 7 | -7 | 0 | -18
CC1Nc2ccccc2C(=O)N1NS(C)(=O)=O (stereo unspecified) | 3 | 3 | 3 | 1 | -2 | 4
NNC(=O)c1cccc(COc2ccc(Br)cc2)c1 | 30 | 46 | 26 | 39 | 3 | 36
COc1ccc(S(=O)(=O)N2CCCC(C(=O)NCc3ccncc3)C2)cc1Cl (stereo unspecified) | -1 | 21 | 15 | 13 | -1 | 26*
Nc1nc(CN2CCN(c3ccccc3F)CC2)nc(Nc2ccc3c(c2)OCCO3)n1 | 4 | 28 | 5 | 16 | 16* | 9
Cn1cccc1C(=O)NC(=O)COC(=O)CC12CC3CC(CC(C3)C1)C2 | 1 | 39 | 35 | 39 | 2 | 6
O=C(NCCCN1CCOCC1)C(C(=O)c1ccccc1)n1ccccc1=O (stereo unspecified) | -1 | 10 | -4 | 4 | 2 | 40*
COc1cc(C(=O)NCc2nc(C)cs2)ccc1OC1CCN(C(C)=O)CC1 | 8 | -7 | -5 | -13 | -4 | -1
Cc1ccc(OC(=O)CN2C(=O)c3ccccc3C2=O)cc1C | 19 | 15 | 33 | 36 | -6 | 9
NC(=O)CC1SC(N)=NC1=O (stereo unspecified) | -11 | -1 | 1 | 10 | 3 | -12
c1ccc(N2CCN(c3cnc4ccccc4n3)CC2)cc1 | 36 | 12 | -3 | -5 | -7 | 39*
O=Cc1cnc(N2CCN(c3ccccc3)CC2)s1 | 15 | 10 | 2 | 4 | -2 | 39*
